Most compounds without a hit are left out; they make up all but 17% or so of the library.
TDP1 block – inhibitors of human tyrosyl-DNA phosphodiesterase TDP1. Q9NUW8. AID 485290. actives 0.28% (n = 350,000). Potency, µM (top dose mostly 130 µM), for the others: at the highest dose activity change, negative = inhibition, usual class: inhibitors. recombinant TDP1, AlphaScreen DNA substrate cleavage; further: on the % scale 0 is the no-effect control and ±100 the full control effect; nearly all actives have a fitted effect of over 40% in size
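Here, a 5' biotin and 3' phosphotyrosine-FITC DNA oligonucleotide reports Tdp1 activity: intact substrate bridges AlphaScreen beads, while cleavage leaves a 3' phosphate and drops signal. All incubations at room temperature.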
ClpP mod – qHTS Assay for Activators of ClpP; ATP-dependent Clp protease proteolytic subunit (Bacillus subtilis (strain 168)), P80244; purified B. subtilis ClpP, FRET peptide cleavage, 20 min; Potency, µM (doses to about 57.5 µM), inactives show at the highest dose activity change, negative = active; actives 1.9% (n = 340,000); AID 651965, 2013; active means well fitted falling curve with a large enough effect; inconclusive means small, poorly fitted or top-dose-only effect; inactive means no such curve, though single readings can be large or run the other way; further: the source files actives as falling curves though it sought activators and does not explain the sign; nearly all actives have a fitted effect of over 65% in size
Target sequence (P80244 whole entry, looked up): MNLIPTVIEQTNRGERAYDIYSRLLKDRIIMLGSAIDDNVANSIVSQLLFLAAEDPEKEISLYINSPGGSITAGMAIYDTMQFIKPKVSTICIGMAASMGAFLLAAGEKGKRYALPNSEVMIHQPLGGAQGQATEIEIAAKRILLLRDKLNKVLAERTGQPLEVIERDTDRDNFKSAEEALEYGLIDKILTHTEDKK
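ClpP 10 microg/mL final, pH 8 Tris/KCl buffer with BSA, glycerol, Tween-20; compound pinned in; FRET-FV substrate; RT 20 min; Ex320/Em430; ΔFRET vs ADEP 5.8 microM, DMSO, no enzyme.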
TDP1 cell CPT – growth inhibition of DT40 Tdp1-/-;hTDP1 cells with camptothecin (screen for TDP1 inhibitors); chicken DT40 Tdp1-/-;hTDP1 cells + 20 nM CPT, ATP luminescence, 48 h; Potency, µM (doses to about 46.2 µM), inactives show top-dose activity change, negative = growth inhibition, usual class: inhibitors; actives 12% (n = 420,000); AID 686979; further: on the % scale 0 is the no-effect control and ±100 the full control effect; nearly all actives have a fitted effect of over 55% in size
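Chicken DT40 Tdp1-/- cells stably complemented with human TDP1 were seeded at 400 cells/well in medium containing 20 nM camptothecin, exposed to pin-transferred compounds, and grown at 37 °C for at least 48 hr. Viability was read as ATP luminescence.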
TDP1 cell noCPT – qHTS for Inhibitors of human tyrosyl-DNA phosphodiesterase 1 (TDP1): qHTS in cells in absence of CPT. DT40 Tdp1-/- hTDP1 cells, no CPT, ATP luminescence, 48 h. Potency, µM (titrated, usually from 46.2 µM), for inactives: top-dose activity change, negative = growth inhibition, actives largely listed as inhibitors. actives 15% (n = 420,000). AID 686978, 2013; further: on the % scale 0 is the no-effect control and ±100 the full control effect; nearly all actives have a fitted effect of over 55% in size
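Growth of hTDP1-complemented DT40 Tdp1-knockout cells is measured by ATP luminescence after at least 48 hr compound exposure at 37 °C, with DMSO substituting for the 20 nM CPT used in the parallel screen.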
* hit, by the source's call; ? = inconclusive; nt = no result shown; [ ] = remark or other dose. Unless noted, the call rests on the fitted dose curve; in most records, active means well fitted curve in the direction sought with a large enough effect; inconclusive means small, poorly fitted or top-dose-only effect, or another doubt; inactive means no such curve, though single readings can be large; an effect the other way counts as inactive or inconclusive. Potency means the concentration at half of the fitted maximal effect.

SMILES | TDP1 block | ClpP mod | TDP1 cell CPT | TDP1 cell noCPT
C[C@@H]1CCCCO[C@@H](CN(C)Cc2ccc(Cl)c(Cl)c2)[C@@H](C)CN([C@H](C)CO)C(=O)c2cc(NC(=O)CCC(F)(F)F)ccc2O1 | nt | -6.1% | 8.2µM* | 10.3µM*
O=C(CCn1cnc2ccccc21)N/N=C/C=C/c1ccccc1 | nt | nt | 11.7% | -1.1%
CC(NC(=O)CN1C(=O)NC2(CCCCCCC2)C1=O)c1ccccc1 (stereo not drawn) | -0.3% | -1.1% | 7.0% | 8.4%
O=S(=O)(NCCN1CCCC1)c1ccc(Cl)cc1 | nt | -0.9% | -20.9% | 1.0%
CCCOc1ccc(CSc2nnc(CCC)n2N)cc1 | 0.0% | 2.0% | -18.7% | -23.0%
O[C@H]1C[C@H](c2ccccc2)N(CC2CCCCC2)C[C@@H]1n1cc(C2CC2)nn1 | nt | 0.8% | 10.3µM* | 7.31µM*
CCN1CCN(CCCNC(=O)c2ccc3c(Cl)c4c(nc3c2)CCCC4)CC1 | 1.7% | -1.7% | ? | 18.4µM*
Cc1cc(Br)cn2c(Cc3ccccc3)c(-c3ccc(F)cc3)nc12 | nt | -2.2% | ? | ?
CS(=O)(=O)c1ccc(C(=O)N2CC(=O)Nc3ccccc32)cc1 | 9.8% | nt | -12.2% | -8.6%
CC1=C(c2ccc(C)c(C)c2)S(=O)(=O)N=C1N1CCC(C(=O)NCCc2ccc(Cl)cc2)CC1 | 1.0% | 3.3% | 13µM* | 7.31µM*
O=C(CSc1nc2ccccc2s1)N/N=C/c1ccc(C(=O)O)cc1 | 5.8% | -1.8% | -8.7% | ?
O=C(NC1CCCc2ccccc21)c1n[nH]c(=O)c2ccccc12 (stereo not drawn) | -4.9% | nt | ? | 6.51µM*
Cc1ccccc1CNC(=O)C(=O)NCC(c1cccs1)S(=O)(=O)c1ccc(Cl)cc1 (stereo not drawn) | 5.2% | -10.0% | ? | 23.1µM*
Cc1ccc(C(C)C)c(OCC(=O)NNC(=O)Cn2[nH]c(=O)c3ccccc3c2=O)c1 | -5.9% | 1.8% | -25.2% | -17.1%
CCN(CC)c1ccc(NC(=O)CCc2nnc3ccc(N4CCCC4)nn23)c(C)c1 | nt | 1.8% | 14.6µM* | 23.1µM*
COc1ccccc1C(=O)Nc1ccnn1C1CCN(Cc2cc(C)c(C)cc2C)CC1 | 0.7% | -2.7% | ? | 18.4µM*
CNc1cncc(-c2ccc(OC)cc2)n1 | nt | 4.5% | -7.6% | -23.2%
Cc1cc(Br)ccc1SCC(=O)NCC(c1ccco1)N1CCCCC1 (stereo not drawn) | nt | 0.5% | 18.4µM* | ?
COc1ccc(CC(=O)Nc2cccc(SC)c2)cc1OC | 6.2% | nt | 11.6µM* | 9.2µM*
COC(=O)[C@]12CCCCC=C1N(Cc1cccc3ccccc13)C(=O)[C@H](CC(=O)NCc1ccccc1)C2 | nt | 0.2% | ? | 18.4µM*
COc1c(Br)cc(Br)cc1/C=N/NC(=O)c1ccncc1 | 4.8% | nt | ? | ?
CCCOc1ccc(CNC(=O)c2oc3ccc4c(c3c2C)C(=O)CC(C)(CC)O4)cc1 (stereo not drawn) | -7.6% | -5.6% | 16.4µM* | 16.4µM*
CCC(C)C(NC)C(=O)O (stereo not drawn) | 3.6% | nt | -4.1% | 10.8%
CC1CC(C)CN(S(=O)(=O)c2ccc(C(=O)N(c3ccccn3)C3CCCCC3)cc2)C1 (stereo not drawn) | 0.0% | nt | ? | 16.4µM*
CCOc1ccc2nc(CN3CCN(Cc4ccccc4OCC)C(CCO)C3)ccc2c1 (stereo not drawn) | nt | 1.1% | 23.1µM* | 25.9µM*
SMILES | TDP1 block | ClpP mod | TDP1 cell CPT | TDP1 cell noCPT
O=C(c1c[nH]c2ccccc12)C(F)(F)F | nt | -1.4% | ? | ?
Cc1ccc(CNC(=O)C2CCCN(S(=O)(=O)c3ccc4c(c3)oc(=O)n4C)C2)cc1 (stereo not drawn) | 6.4% | -1.8% | -10.5% | ?
Cc1ccc2nc(SCc3nc(-c4ccc(Cl)cc4)no3)[nH]c2c1 | 3.2% | 2.2% | 16.4µM* | 23.1µM*
COc1cc(-c2cc(C)c3c(OC)ccc(OC)c3n2)cc2c1OCCN(Cc1cn(C)nc1C)C2 | nt | nt | 32.7%[9.04 µM] | -21.9%
Cc1ccc(Cl)cc1-c1cc(C(=O)NCc2cccc(Cl)c2)[nH]n1 | nt | 0.5% | 18.4µM* | ?
COc1ccc(CC2=CC(=O)c3ccccc3C2=O)cc1 | nt | -0.7% | 1.84µM* | 2.06µM*
CC(=O)N1CCc2c(sc3c2c(=O)n(-c2ccccc2Cl)c(=O)n3C)C1 | -0.5% | -3.6% | 11.8% | 18.5%
COc1cccc(OCC(=O)Nc2ccccc2C(=O)Nc2ccc(C(=O)O)cc2)c1 | -13.5% | 4.4% | -2.1% | 14.8%
COc1ccc(-c2nc(C)c(CCNS(=O)(=O)c3cc(C)c(C)cc3C)s2)cc1 | 4.4% | 3.7% | nt | nt
O=c1[nH]c2ccccc2c(O)c1-[n+]1ccccc1 | 1.2% | -2.1% | 0.1% | 17.7%
COc1ccc(/C=C2\SC(N3CCCCC3)=NC2=O)cc1 | nt | -2.7% | 11.6µM* | ?
COc1ccc(-n2nnnc2CNC(=O)c2c(-c3ccccc3Cl)noc2C)cc1 | nt | 0.9% | -10.3% | -0.3%
COc1ccc(CNC(=O)c2ccc3c(c2)NC(=O)C(CS(=O)(=O)Cc2ccccc2Cl)N3)cc1 (stereo not drawn) | 6.3% | -27.4% | ? | ?
Cc1ccc(S(=O)(=O)C(CNS(=O)(=O)c2cc(F)ccc2F)c2cccs2)cc1 (stereo not drawn) | 0.0% | -3.3% | ? | ?
Fc1ccc(Nc2nc3nonc3nc2Nc2cccc(C(F)(F)F)c2)cc1 | 7.0% | -1.1% | 0.326µM* | 0.164µM*
Cc1cc(NC(=O)Nc2cc(Cl)sc2Cl)no1 | nt | 0.2% | 10.6% | -0.8%
Cc1cccc(Nc2ncc3c(n2)CC(c2ccco2)CC3=O)c1 (stereo not drawn) | -4.6% | -2.3% | ? | 20.6µM*
O=C(COc1ccc([N+](=O)[O-])cc1)NNC(=O)c1cccs1 | 1.2% | -1.5% | -0.8% | -14.6%
COc1ccc(CN2CC[C@H]3C=CC[C@@H](C(=O)Nc4ccc(Cl)c(C(F)(F)F)c4)[C@H]3C2=O)cc1OC | nt | 2.8% | ? | 11.2µM*
COc1ccc(S(=O)(=O)N2CCN(C(=O)C3COc4ccccc4O3)CC2)cc1 (stereo not drawn) | 3.55µM* | -0.3% | ? | ?
COc1ccc(-c2nn3c(-c4cccc(C)c4)nnc3s2)cc1OC | nt | -5.4% | ? | ?
CCN1CCN(c2cc(C)c3cc(NC(=S)NCc4cccs4)ccc3n2)CC1 | 3.5% | -15.4% | ? | 20.6µM*
CNC(=S)N/N=C/c1ccccc1OCC(=O)O | nt | nt | 0.5% | -8.9%
CCOC(=O)C(=CNc1ccc(Oc2cncc(Cl)c2)nc1)C(=O)OCC | nt | nt | -13.3% | ?
CCOc1cc(/C=C2\C(=O)N(c3ccc(C(N)=O)cc3)N=C2C)ccc1OC(=O)c1cccs1 | 4.0% | -0.9% | 14.6µM* | 23.1µM*
CCCCc1ccccc1NC(=S)NC1CCCC1 | 2.3%[56.1 µM] | 0.2% | ? | 18.4µM*
CC1(O)CC(c2ccc(Cl)cc2)=NN1C(=O)c1ccc(Cl)cc1 (stereo not drawn) | nt | -1.2% | 10.3µM* | 16.4µM*
O=C(c1ccc(-c2ccc([N+](=O)[O-])cc2)o1)N1CCCCCCC1 | 10.5% | -6.2% | 11.6µM* | 10.3µM*
CC(=O)OCC(CO)OC(C)=O (stereo not drawn) (tested in a mixture with another compound) | 6.2% | nt | nt | nt
Cc1c(C)c2cc(Cl)c(OCC(=O)NCCCn3ccnc3)cc2oc1=O | 2.0% | 4.2% | 4.9% | 3.2%

Compound activity as filed in PubChem.
